The source of these data is ChEMBL document CHEMBL4513216, “Probing the Open Global Health Chemical Diversity Library for Multistage-Active Starting Points for Next-Generation Antimalarials” (ACS Infect Dis, 2020).

The whole screen tested about 69,000 compounds, of which about 8,600 (12%) showed an effect of 50% or more. Only a selection was taken, and strong results are over-represented in it overall.

This assay relates to Plasmodium berghei. Put plainly: Screen against P. berghei liver stage (PbLuc), transformed with Luciferase, at 10uM. The format is functional, HepG2. As to conditions: tested at 10 uM.
Regarding `Cc1cc(N2CCCN(c3ccnc(C)c3)CC2)ccn1`, the INHIBITION is listed as 11.9%. In the case of `CCCN(Cc1nc(-c2ccoc2)oc1C)CC1CCCO1` (stereo not drawn) it was -13.1%; in that of `CCN(CCO)C[C@@H]1CN(c2cccc(C(F)(F)F)n2)C[C@@H]1CO`, 3.13%; in that of `COc1cccc2sc(N(C)CC(=O)NCc3nc(C)no3)nc12`, -14.9%. Regarding `CCc1nc(C2CCCN2CCCc2nc3ccccc3o2)no1` (stereo not drawn), the INHIBITION was found to be 62.6%. In the case of `Cc1ccc(C2CSCCN2C(=O)c2cnsn2)o1` (stereo not drawn) it was 8.46%; in that of `c1ccc(CN2CCc3ncnc(-c4ccncc4)c3CC2)nc1`, 46.2%. For the compound `CN1CCCc2cc(CNC(=O)c3ccc(-n4cnnc4)cc3)ccc21`, the INHIBITION came out at 37.4%. In the case of `CN(Cc1ccco1)C[C@H]1OC[C@@H]2CN(c3ncc(F)cn3)CC[C@@H]21` it was 58.3%. In the case of `COc1cccc(CNCc2c(C)nc3sc(C)cn23)c1OC` it was 66.4%; in that of `O=C(c1ccc(F)c(F)c1)N1C[C@H]2CNC[C@H]2C1`, 5.04%; in that of `N#CCCCn1cnc2c(F)cc(Br)cc2c1=O`, 46.4%. In the case of `Cc1noc(C)c1C(=O)N1CC[C@]2(C[C@@H](OCc3cccnc3)CO2)C1` it was 10.1%. Regarding `Cc1cnccc1NCCNC(=O)C1CCCN(Cc2ccco2)C1` (stereo not drawn), the INHIBITION is given as 24.3%. In the case of `CCOCCCNC(=O)c1nn(CC)cc1Cl` it was 7.9%; in that of `COc1cccc([C@@]2(O)CC[C@@H]3CN(C(=O)c4c[nH]nc4C)C[C@@H]32)c1`, 15.15%. As to `Cc1cc(CN(Cc2cccs2)CC2CCCO2)on1` (stereo not drawn), the INHIBITION is recorded as 19.4%. Turning to `Cn1cc(CN2CC[C@]3(C[C@H](OCc4ccccn4)CO3)C2)cn1`, the INHIBITION amounted to 69.6%. In the case of `COc1cccc(C2CC(=O)Nc3c2cnn3C(C)(C)C)c1` (stereo not drawn), the INHIBITION amounted to -38.6%.

As to `CN(CC(=O)N1CCC(OCc2cccnc2)CC1)c1ccccc1`, the INHIBITION was 5.91%. In the case of `CN1CCN(c2ncnc3c2CCN(c2ncc(F)cn2)CC3)CC1` it was 24.9%; in that of `O=C1NC2(CCN(C(=O)CN3CCOCC3)CC2)Nc2ccc(Cl)cc21`, 23.75%; in that of `CCOCC1CN(C(=O)C2=CCCC2)Cc2cnn(CC)c21` (stereo not drawn), 42.6%. In the case of `Cc1csc(C(=O)N2CCC(S(C)(=O)=O)C2)c1` (stereo not drawn) it was 12.3%; in that of `Cc1ccc(CN2CCC3(C2)C(=O)N(CC(C)C)c2ccccc23)s1` (stereo not drawn), 65.1%; in that of `Cc1nc(O)cc(C2CCN(Cc3cccc(F)c3F)C2)n1` (stereo not drawn), 25%.

Turning to `CCC(Nc1nc(C2CCCC2)nc2c1cnn2C)c1ccncc1` (stereo not drawn), the INHIBITION is recorded as 50.8%.

Take `c1cc(CNCc2ccnc(N3CCCC3)c2)c2c(c1)OCO2`: the INHIBITION is recorded as -17.2%.
